Measurements reported in the supplement of paper PMC9262897, “Low-cost anti-mycobacterial drug discovery using engineered E. coli” (Nature Communications, 2022).
Counter-ions that a name gives are not always drawn. ± gives the standard deviation of the averaged measurements.

Key:
Assay in all cases: growth (OD600 after 10 h); higher = more growth (less inhibition)
[1] = tested on: E. coli TESEC Alr+ wild-type control; conditions: compound 0.1 mM; raw OD600 reference: median of DMSO wells 0.241, cell-free background 0.041
Description: (§1)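 TESEC Mtb Alr E. coli, or the Alr+ wild-type control, in 384-well plates with Prestwick library compounds at 0.1 mM and 1% DMSO, across arabinose induction levels of 1E3 to 1E7 nM. Growth is read as OD600 after 10 h at 37 °C in triplicate biological replicates.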

E. coli TESEC Mtb Alr [2] = conditions: compound 0.1 mM
Description: as §1

E. coli TESEC Mtb Asd = conditions: compound 0.1 mM
Description: (§2)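 TESEC E. coli strains in which the native enzyme is deleted and replaced by arabinose-inducible Mtb Asd, DapB, CysH or TrpD, each grown in its selective medium. Strains were screened against the Prestwick library at 0.1 mM and 1% DMSO in 384-well format at low and high arabinose induction. Growth is read as OD600 after 10 h in triplicate.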

E. coli TESEC Mtb DapB = conditions: compound 0.1 mM
Description: as §2

[3] = tested on: E. coli TESEC Alr+ wild-type control; conditions: compound 0.1 mM; raw OD600 reference: median of DMSO wells 0.49, cell-free background 0.052
Description: (§3)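 TESEC Mtb Alr E. coli (ΔaraC ΔtolC ΔentC Δalr ΔdadX, arabinose-inducible Mtb Alr) or the Alr+ wild-type control strain, grown in defined M9-fructose medium without D-alanine in 96-well plates with Prestwick library compounds at 0.1 mM and 1% DMSO. Low Alr induction is 0.1 µM arabinose and high induction is 10 mM arabinose.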

E. coli TESEC Mtb Alr [4] = conditions: compound 0.1 mM; remark: listed apart in the source
Description: as §3

[5] = arabinose 1000 nM, raw OD600 reference: median of DMSO wells 0.294, cell-free background 0.041
[6] = arabinose 10000 nM, raw OD600 reference: median of DMSO wells 0.264, cell-free background 0.041
[7] = arabinose 100000 nM, raw OD600 reference: median of DMSO wells 0.201, cell-free background 0.041
[8] = arabinose 1000000 nM, raw OD600 reference: median of DMSO wells 0.193, cell-free background 0.041
[9] = arabinose 10000000 nM, raw OD600 reference: median of DMSO wells 0.146, cell-free background 0.041
[10] = arabinose induction (level): High, raw OD600 reference: median of DMSO wells 0.331, cell-free background 0.041
[11] = arabinose induction (level): Low, raw OD600 reference: median of DMSO wells 0.417, cell-free background 0.041
[12] = arabinose induction (level): High, raw OD600 reference: median of DMSO wells […], cell-free background 0.041
[13] = arabinose induction (level): Low, raw OD600 reference: median of DMSO wells 0.227, cell-free background 0.041
[14] = arabinose 100 nM, raw OD600 reference: median of DMSO wells 0.413, cell-free background 0.052
[15] = arabinose 10000000 nM, raw OD600 reference: median of DMSO wells […], cell-free background 0.052

| Structure (SMILES) | growth [1] | growth (E. coli TESEC Mtb Alr [2]; [5]) | growth (E. coli TESEC Mtb Alr [2]; [6]) | growth (E. coli TESEC Mtb Alr [2]; [7]) | growth (E. coli TESEC Mtb Alr [2]; [8]) | growth (E. coli TESEC Mtb Alr [2]; [9]) | growth (E. coli TESEC Mtb Asd; [10]) | growth (E. coli TESEC Mtb Asd; [11]) | growth (E. coli TESEC Mtb DapB; [12]) | growth (E. coli TESEC Mtb DapB; [13]) | growth [3] | growth (E. coli TESEC Mtb Alr [4]; [14]) | growth (E. coli TESEC Mtb Alr [4]; [15]) |
| --- | --- | --- | --- | --- | --- | --- | --- | --- | --- | --- | --- | --- | --- |
| CC(=O)OC1CN2CCC1CC2 (centres undefined) [Aceclidine Hydrochloride] | 0.257 ± 0.0078 | 0.314 ± 0.0082 | 0.2646 ± 0.0025 | 0.232 ± 0.041 | 0.174 ± 0.0042 | 0.166 ± 0.0076 | 0.22 ± 0.0099 | 0.306 ± 0.013 | 0.204 ± 0.02 | 0.232 ± 0.023 | 0.459 ± 0.015 | 0.41 ± 0.007 | 0.359 ± 0.031 |
| CC(=O)O[C@H]1C[C@H](O[C@H]2[C@@H](O)C[C@H](O[C@H]3[C@@H](O)C[C@H](O[C@H]4CC[C@@]5(C)[C@H](CC[C@@H]6[C@@H]5C[C@@H](O)[C@]5(C)[C@@H](C7=CC(=O)OC7)CC[C@]65O)C4)O[C@@H]3C)O[C@@H]2C)O[C@H](C)[C@H]1O[C@@H]1O[C@H](CO)[C@@H](O)[C@H](O)[C@H]1O [Lanatoside C] | 0.198 ± 0.0032 | 0.261 ± 0.024 | 0.26 ± 0.0028 | 0.295 ± 0.031 | 0.19 ± 0.0089 | 0.243 ± 0.024 | 0.339 ± 0.04 | 0.417 ± 0.057 | 0.184 ± 0.021 | 0.233 ± 0.03 | 0.528 ± 0.096 | 0.4014 ± 0.0037 | 0.354 ± 0.0094 |
| CO[C@]12C[C@@H](COC(=O)c3cncc(Br)c3)CN(C)[C@@H]1Cc1cn(C)c3cccc2c13 [Nicergoline] | 0.174 ± 0.0043 | 0.184 ± 0.0071 | 0.194 ± 0.0054 | 0.223 ± 0.0047 | 0.102 ± 0.0052 | 0.184 ± 0.0056 | 0.221 ± 0.021 | 0.279 ± 0.056 | 0.227 ± 0.014 | 0.277 ± 0.028 | 0.481 ± 0.049 | 0.416 ± 0.005 | 0.268 ± 0.015 |
| CN[C@@H]1C[C@@H](c2ccc(Cl)c(Cl)c2)c2ccccc21 [Indatraline hydrochloride] | 0.0397 ± 0.00076 | 0.0417 ± 0.00046 | 0.0413 ± 0.00055 | 0.0425 ± 0.0013 | 0.03897 ± 0.00015 | 0.0445 ± 0.002 | 0.0513 ± 0.0011 | 0.0522 ± 0.0001 | 0.052 ± 0.0016 | 0.05117 ± 0.00042 | – | 0.24 ± 0.15 | 0.0505 ± 0.00096 |
| C1CCc2nnnn2CC1 [Pentylenetetrazole] | 0.255 ± 0.011 | 0.282 ± 0.018 | 0.275 ± 0.0089 | 0.233 ± 0.021 | 0.187 ± 0.0053 | 0.141 ± 0.007 | 0.402 ± 0.0048 | 0.431 ± 0.017 | 0.227 ± 0.037 | 0.274 ± 0.11 | – | 0.408 ± 0.011 | 0.367 ± 0.022 |
| NCC(O)c1ccc(O)cc1 (racemic) [(+,-)-Octopamine hydrochloride] | 0.258 ± 0.0024 | 0.325 ± 0.02 | 0.268 ± 0.011 | 0.194 ± 0.012 | 0.179 ± 0.0096 | 0.162 ± 0.0021 | 0.483 ± 0.015 | 0.45 ± 0.018 | 0.203 ± 0.0088 | 0.271 ± 0.022 | 0.584 ± 0.08 | 0.408 ± 0.015 | 0.337 ± 0.014 |
| CCC(=O)O[C@H]1CC[C@H]2[C@@H]3CCC4=CC(=O)CC[C@]4(C)[C@H]3CC[C@]12C [Testosterone propionate] | 0.157 ± 0.016 | 0.145 ± 0.0086 | 0.261 ± 0.0051 | 0.12 ± 0.0075 | 0.107 ± 0.0037 | 0.117 ± 0.015 | 0.336 ± 0.065 | 0.454 ± 0.04 | 0.214 ± 0.0086 | 0.189 ± 0.002 | – | 0.269 ± 0.18 | 0.148 ± 0.025 |
| C[C@]12CC[C@H]3[C@@H](CCC4=CC(=O)CC[C@@H]43)[C@@H]1CC[C@@H]2O [Nandrolone] | 0.154 ± 0.0082 | 0.201 ± 0.014 | 0.226 ± 0.012 | 0.118 ± 0.0031 | 0.0814 ± 0.0003 | 0.115 ± 0.0021 | 0.106 ± 0.0027 | 0.267 ± 0.1 | 0.1471 ± 0.0014 | 0.159 ± 0.0037 | – | 0.408 ± 0.0099 | 0.211 ± 0.0078 |
| COc1ccc(CCN)cc1OC [Homoveratrylamine] | 0.2134 ± 0.001 | 0.287 ± 0.0094 | 0.281 ± 0.011 | 0.182 ± 0.019 | 0.219 ± 0.0076 | 0.131 ± 0.002 | 0.225 ± 0.018 | 0.353 ± 0.087 | 0.188 ± 0.012 | 0.217 ± 0.054 | – | 0.409 ± 0.0095 | 0.316 ± 0.0066 |
| CCCC(C)(COC(N)=O)COC(=O)NC(C)C (centres undefined) [Carisoprodol] | 0.237 ± 0.008 | 0.287 ± 0.011 | 0.283 ± 0.0077 | 0.211 ± 0.014 | 0.198 ± 0.0098 | 0.142 ± 0.0024 | 0.268 ± 0.02 | 0.322 ± 0.083 | 0.155 ± 0.0092 | 0.191 ± 0.015 | 0.594 ± 0.082 | 0.403 ± 0.01 | 0.341 ± 0.015 |
| C[C@]12CCC(=O)C=C1CC[C@@H]1[C@@H]2C(=O)C[C@]2(C)C(=O)CC[C@@H]12 [Adrenosterone] | 0.212 ± 0.0061 | 0.273 ± 0.015 | 0.245 ± 0.0058 | 0.163 ± 0.0036 | 0.131 ± 0.011 | 0.123 ± 0.0015 | 0.256 ± 0.03 | 0.445 ± 0.023 | 0.202 ± 0.007 | 0.225 ± 0.032 | – | 0.406 ± 0.014 | 0.2946 ± 0.0019 |
| COc1ccc(CN2CCNCC2)c(OC)c1OC [Trimetazidine dihydrochloride] | 0.228 ± 0.0052 | 0.3105 ± 0.0026 | 0.268 ± 0.0047 | 0.23 ± 0.024 | 0.172 ± 0.0071 | 0.162 ± 0.0046 | 0.301 ± 0.068 | 0.307 ± 0.11 | 0.197 ± 0.0097 | 0.242 ± 0.028 | – | 0.409 ± 0.014 | 0.33 ± 0.019 |
| C[C@@H]1CN([C@H]2CC[C@](C#N)(c3ccc(F)cc3)CC2)CC[C@]1(C(=O)O)c1ccccc1 [Levocabastine hydrochloride] | 0.215 ± 0.0053 | 0.274 ± 0.0041 | 0.271 ± 0.017 | 0.171 ± 0.011 | 0.154 ± 0.0044 | 0.154 ± 0.0047 | 0.212 ± 0.033 | 0.384 ± 0.03 | 0.192 ± 0.0051 | 0.265 ± 0.029 | 0.49 ± 0.026 | 0.404 ± 0.017 | 0.321 ± 0.022 |
| C[N+](C)(C)CCCCCCCCCC[N+](C)(C)C [Decamethonium bromide] | 0.246 ± 0.0085 | 0.286 ± 0.015 | 0.2525 ± 0.0016 | 0.214 ± 0.022 | 0.208 ± 0.003 | 0.13 ± 0.0017 | 0.369 ± 0.032 | 0.444 ± 0.043 | 0.234 ± 0.021 | 0.242 ± 0.0099 | – | 0.39 ± 0.017 | 0.376 ± 0.022 |
| COc1ccc(C(CN(C)C)C2(O)CCCCC2)cc1 (centres undefined) [Venlafaxine] | 0.219 ± 0.015 | 0.301 ± 0.016 | 0.251 ± 0.01 | 0.185 ± 0.013 | 0.178 ± 0.0042 | 0.137 ± 0.0036 | 0.436 ± 0.066 | 0.459 ± 0.032 | 0.207 ± 0.0032 | 0.22 ± 0.016 | 0.438 ± 0.018 | 0.415 ± 0.0048 | 0.338 ± 0.025 |
| CN1C(=O)CCS(=O)(=O)C1c1ccc(Cl)cc1 (centres undefined) [Chlormezanone] | 0.244 ± 0.0034 | 0.298 ± 0.018 | 0.256 ± 0.0031 | 0.256 ± 0.012 | 0.188 ± 0.013 | 0.146 ± 0.005 | 0.328 ± 0.08 | 0.407 ± 0.066 | 0.193 ± 0.0088 | 0.207 ± 0.011 | – | 0.408 ± 0.011 | 0.367 ± 0.0068 |
